Results on 40 molecules are retold here after ChEMBL document CHEMBL3988442, “University of Dundee, Small-Polar-MMV Screening Library” (2021).

The assay deals with AMP-activated protein kinase, AMPK (Homo sapiens) (UniProt P54646+O43741+P54619+Q9UGJ0+Q9Y478+Q13131+Q9UGI9). The assay can be described thus: AMP-dependent Kinase enzyme assay. An in vitro enzyme assay that detects ADP turnover that is directly proportional to AMPK activity. This uses naive AMPK that is activated during the assay with MK-8722. Type of assay: functional. More on the design: scale not given: direction of the effect not stated beside the values. The following applies: 30 µM.
Turning to `CC(C)c1nn(C)c(N(C)C)c1CNCc1ccnc(N(C)C)c1`, the Percent Effect is -12.6%. The value for `CC(CN1CCOC1=O)NC(=O)c1cccc(C#N)c1` (stereo not given) was 11.8%. In the case of `CCC(c1ccc(F)cc1)S(=O)(=O)CCO` (stereo not given) it was 0.117%; in that of `CC(C)NC(=O)c1nc(Cn2c(C(F)F)nc3ccccc32)no1`, 12.9%. Consider `CN(C)CCC1CCN(c2cc(N3CCCC3CO)ncn2)CC1` (stereo not given), for which the Percent Effect is -6.25%. The value for `N#CC1CCN(C(=O)CN2CC(c3ccccc3)CC2=O)CC1` (stereo not given) was 5.49%; that for `Cc1noc(CNc2cc3c(cc2Cl)NC(=O)CO3)n1` was 1.17%. In the case of `CC(C)(C)c1n[nH]cc1CNC1CCC(O)CC1` (stereo not given) it was -0.675%.

As for `CN(C)C(=O)N1CCCC(C(=O)N(C)Cc2cnc(N)nc2)C1` (stereo not given), the Percent Effect was -2.52%. The value for `Cc1ccc(C(=O)N(C)CC(=O)N2CCCC2)c(C)c1` was -2.76%. In the case of `O=C(C1CCCN(CCc2ccc3c(c2)CCO3)C1)N1CCCC1` (stereo not given) it was 1.69%. The value for `CS(=O)(=O)NC(=O)c1ccn(-c2cccc(Br)c2)n1` was 2.69%; that for `COc1ccc(OC)c(C(C(=O)O)N2CCSCC2)c1` (stereo not given) was 0.166%. Consider `NC1CCCc2c1cnn2-c1cc(F)cc(F)c1` (stereo not given), for which the Percent Effect was determined as 10.6%. In the case of `CCCSCC(=O)NCc1cccc(CN(C)CC)c1` it was 5.85%; in that of `Cc1cc(N2Cc3cnn(CCO)c3C2)nc(-c2ccccc2)n1`, 4.37%; in that of `Cc1ccc(O)c(CN2CCCCC2CCN2CCOCC2)c1` (stereo not given), 8.46%.

As for `O=C(CC1CCc2ccccc21)NC1(C(=O)O)CCOCC1` (stereo not given), the Percent Effect was -0.354%. The value for `CCCN1C(=O)[C@H]2CC[C@@H]1CN(S(=O)(=O)c1cccc(Cl)c1)C2` was 7.5%; that for `Cc1cnn(CCNCC(=O)N2CCN(c3ncccn3)CC2)c1` was -6.6%. In the case of `CC(C(=O)Nc1cccc(C(F)(F)F)c1)N(C)CCN1CCOCC1` (stereo not given) it was 8.76%. The value for `COC(=O)CCN(C)C(=O)c1csc(Cc2ccccc2F)n1` was -2.56%; that for `Cc1nn(C)c(C)c1C1CCCN1C(=O)c1ccc(C(N)=O)s1` (stereo not given) was -0.19%; that for `CS(=O)(=O)N1CCN(C(=O)c2cncs2)CC(C(N)=O)C1` (stereo not given) was 9.41%. Regarding `CC(C(=O)NCC(C)(C)c1ccc2c(c1)OCO2)n1ccnc1` (stereo not given), the Percent Effect was determined as 0.66%. In the case of `Cc1nn(C)c(C)c1S(=O)(=O)NCC1(C(N)=O)CCOCC1` it was 0.589%; in that of `COc1ccc2c(c1)CCCC2CC(=O)O` (stereo not given), -8.39%; in that of `CCCN(CCC)C(=O)CN1CCCC1C(=O)N(C)C` (stereo not given), -3.78%. In the case of `C[C@@H](N)C(=O)N1CCC(c2[nH]ncc2-c2ccccc2)CC1` it was -8.89%; in that of `COc1ncccc1N(C)C(=O)Cn1cc(-c2ccccc2)nn1`, -1.29%; in that of `CC(C)C(NC(=O)C1CC1)c1cc(O)nc(-c2cccnc2)n1` (stereo not given), 6.3%. In the case of `O=C(Nc1cccnc1)NC1CCN(c2ccccc2OC(F)F)C1` (stereo not given) it was 0.675%; in that of `O=C(CC1COCCN1)N1CCC2(CCc3ccccc32)CC1` (stereo not given), -0.69%; in that of `Cc1cc(C)n(C2CN(C(=O)c3cn4ccsc4n3)C2)n1`, -4.27%. Regarding `NC(=O)c1csc(N2C[C@@H](CN3CCCCC3)[C@@H](CO)C2)n1`, the Percent Effect was -3.06%. In the case of `Cc1cnc(Nc2cccc(C3CCCN3Cc3cn(C)nc3C)n2)s1` (stereo not given) it was 21.4%. The value for `CC(C)c1noc(C(C)N2CCC(c3nc4ccccc4[nH]3)CC2)n1` (stereo not given) was 0.872%; that for `CC(C(=O)NCCc1ccc2c(c1)OCCO2)n1cncn1` (stereo not given) was -6.97%; that for `COc1ccc(CCCC(=O)N2CCCC(n3cncn3)C2)cc1` (stereo not given) was 4.51%. As to `CCCn1ccnc1-c1cccc(NC2CCOC2)c1` (stereo not given), the Percent Effect is 1.21%.
